Screens (PubChem BioAssay)
CRFBP-R2 block = blocks CRF-induced signaling of the CRF-BP/CRF-R2 complex; inhibition, % at 11.8 µM; AID 588475; hit rate 0.59% among 350,000; HEK293 CRF-R2/CRF-BP, CRF-induced calcium fluorescence;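 active means inhibition of the ligand-induced calcium signal above about 50% at the single tested concentration, limit read from the data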
CRFR2-BP ag = CRF-BP/CRF-R2 complex agonism; HEK293 CRF-R2/CRF-BP, calcium dye fluorescence (FLIPR); percent of saturating CRF peptide response; activation, % at 13.2 µM; hit rate 0.46% among 350,000; AID 588473;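 active means activation of at least 50%, plus an integration ratio under a set limit after plate pattern correction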
MPTP inh = inhibitors of mitochondrial permeability transition pore | inhibition, % at 10 µM | hit rate 1.4% among 360,000 | isolated mouse mitochondria, Ca2+ swelling absorbance, 30 min;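 active means inhibition of 50% or more, scaled per plate between neutral and stimulator controls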
NR3A LBD binder = modulates the human NR3A ligand-binding domain; NR3A LBD differential scanning fluorimetry, Tm shift; 0% = protein alone, 100% = glycine-bound protein; Tm shift relative to glycine control, % at 25 µM; hit rate 2.5% among 340,000;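 active means melting temperature shift of at least 10% of the positive control shift, at one fixed dose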
ANO1 block = inhibitors of mouse TMEM16A calcium-activated chloride channel. Q8BHY3. HEK293 TMEM16A/YFP iodide influx fluorescence, ionomycin. normalized B-score (activity score, 25-100; higher = stronger inhibition) at 10 µM. hit rate 1.2% among 310,000;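 active means ratio plate-corrected score three or more library SD toward inhibition, starting fluorescence score within five deviations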;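 further: score derived from kinetic fluorescence span divided by baseline fluorescence per well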
TMEM16A act = mouse TMEM16A channel activation, primary screen; Q8BHY3; HEK293 TMEM16A/YFP-H148Q/I152L, iodide quench fluorescence; hits give low values; B-score at 10 µM; hit rate 0.3% among 340,000; AID 623877;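 active means fluorescence-ratio B-score plate-corrected deviation score at least 3 library SD below zero, with starting fluorescence score within 5 deviations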;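 further: channel opened by trigger with iodide after compound preincubation; score built on the fluorescence ratio of max minus min over baseline; more negative score means more quench and so TMEM16A activation or potentiation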
Numbers stand for hits; – = inactive; · = no result shown. The list is not random: actives were taken first. Their share in the collection is about 5.1%.

SMILES | CRFBP-R2 block | CRFR2-BP ag | MPTP inh | NR3A LBD binder | ANO1 block | TMEM16A act
CCOc1ccc(NC(=O)CNc2ccc(C)cc2Cl)cc1 | – | – | – | 34 | – | –
O=C(NCc1ccco1)C(c1ccccc1F)N(Cc1cccnc1)C(=O)Cn1nnc2ccccc21 (stereo unspecified) | – | – | – | 11 | – | –
CCOC(=O)C1=C(C)C(c2cccc(Oc3ccccc3)c2)NC(=S)N1 (stereo unspecified) | – | – | – | – | – | –
CSc1ccc(/C=C/C(=O)NC(=O)c2ccccc2O)cc1 | – | – | – | – | 25 | –
COc1ccc(C(=O)NCC(=O)OCc2nc(N)nc(Nc3ccccc3C)n2)cc1 | – | – | – | – | · | –
CCSc1cc(N2CCCC2)nc(-c2ccccc2)n1 | – | – | – | – | – | –
COc1cccc(NC(=O)Cc2ccccc2)c1 | – | – | – | 10 | – | –
CCCOc1ccc(/C=C2\SC(=S)N(CC3CCCO3)C2=O)cc1 (stereo unspecified) | – | – | – | – | – | –
Cc1cccc2c(=O)cc(C(F)(F)F)[nH]c12 | – | – | – | – | – | –
Cc1ccc(C)c(C(=O)COC(=O)c2ccc(C)c(S(=O)(=O)N3CCOCC3)c2)c1 | – | – | – | – | · | ·
CCOc1ccc(NC(=O)Nc2cc(C)ccc2F)cc1 | 66 | – | – | – | – | –
COc1ccccc1CNC(=O)CN1C(=O)NC2(CCCCCC2)C1=O | – | – | – | – | · | –
CC(C)Cn1cc(C(=O)N2CCC(C)CC2)c2c3ccccc3n(C)c2c1=O | 50.4 | – | – | – | – | –
OC(CNCc1ccco1)Cn1c2ccc(Br)cc2c2cc(Br)ccc21 (stereo unspecified) | – | – | – | 24 | – | –
Nc1nc(NCCO)nc(N2CCCCCC2)c1[N+](=O)[O-] | – | – | – | – | – | –
N#C/C(=C/c1ccc(-c2ccc(S(N)(=O)=O)cc2)o1)C(=O)Nc1ccccc1 | – | – | – | 22.9 | – | –
N#C/C(=C/c1ccc(Br)s1)C(=O)NCCc1c[nH]c2ccccc12 | – | – | – | 23 | – | –
COc1cc(/C=N/NC(=O)CC2(C)OCCO2)cc(Br)c1O | – | – | – | 37 | – | –
Cc1ccc(SC2=C(N(C)C)C(=O)c3ccccc3C2=O)cc1 | – | – | – | – | · | –
Cc1cc(C)c2oc(C(=O)NC3CCS(=O)(=O)C3)cc(=O)c2c1 (stereo unspecified) | – | – | – | – | – | –
COc1ccc(OC)c2cc3ccccc3cc12 | – | – | – | – | · | -8.3
C[C@H](CO)N1C[C@H](C)[C@@H](CN(C)C(=O)Nc2ccc(C(F)(F)F)cc2)Oc2c(NC(=O)Nc3ccc(C(F)(F)F)cc3)cccc2C1=O | – | – | – | 27.9 | · | –
Cc1cccc(NC(=O)NNC(=O)c2ccccn2)c1 | – | – | – | – | · | –
O=C(CN1C(=O)C2C3CC(C(Br)C3Br)C2C1=O)Nc1ccc(C(=O)O)cc1 (stereo unspecified) | – | – | – | – | – | –
CC(C(=O)O)n1ncc2ccccc2c1=O (stereo unspecified) | – | – | – | – | – | –
SMILES | CRFBP-R2 block | CRFR2-BP ag | MPTP inh | NR3A LBD binder | ANO1 block | TMEM16A act
COc1ccc(N2CCN(C(=O)CCS(=O)(=O)c3ccc4c(c3)NC(=O)CO4)CC2)cc1 | 56 | – | – | – | – | –
O=C(O)/C(CC(=O)c1ccc(Cl)cc1)=N/Nc1ccc([N+](=O)[O-])cc1[N+](=O)[O-] | – | – | – | 21.1 | – | –
COc1ccc(NC(=O)CSc2nnnn2C2CCCCC2)cc1 | – | – | – | – | – | –
COc1ccc(NC(=O)c2cccc3ccccc23)cc1 | – | – | – | 21.8 | – | –
CSc1nnc(N2C(=O)C(O)=C(C(=O)c3ccc(C)o3)C2c2ccc(C)cc2)s1 (stereo unspecified) | – | – | – | – | – | -4.8
CN(C(=O)C1CCC(=O)N(C2CC2)C1)C1CCCCC1 (stereo unspecified) | – | – | – | – | – | –
O=C(COC(=O)C1CC(=O)N(Cc2ccco2)C1)c1ccc(OC(=O)c2ccco2)cc1 (stereo unspecified) | 82 | – | – | – | – | –
CC1(c2ccc(OC(F)F)cc2)NC(=O)N(CC(=O)Nc2ccc(F)cc2)C1=O (stereo unspecified) | – | – | – | – | – | –
CC(C(=O)Nc1ccc(S(=O)(=O)N2CCOCC2)cc1)N(c1ccccc1)S(C)(=O)=O (stereo unspecified) | – | – | – | – | – | -9.97
CCN(CC)CCOC(=O)C(Cc1ccco1)Cc1cccc2ccccc12 (stereo unspecified) | 52 | – | – | – | – | –
O=C(Nc1ccc(-c2nc3cc(Cl)ccc3c(=O)o2)cc1)c1ccco1 | – | – | – | 11.2 | – | –
COc1ccccc1Nc1nc(C)c(C(=O)Nc2ccccc2)s1 | – | – | – | 25 | – | –
Cc1ccc(S(=O)(=O)NN=C2CCCc3ccccc32)cc1 | – | – | – | · | · | ·
Cc1ccccc1S(=O)(=O)NC(=NCc1ccc(F)cc1)c1ccccc1 | – | – | – | – | · | –
COc1ccc(S(=O)(=O)Nc2nc3ccccc3nc2NCc2ccc3c(c2)OCO3)cc1 | 57 | – | – | – | – | –
CCCc1cc(=O)oc2cc(C)cc(OCC(=O)N3CCC(C(N)=O)CC3)c12 | – | – | – | – | – | –
NC(=O)c1cc2ccc(O)cc2oc1=NCc1ccccc1 | – | 319 | – | – | – | –
O=C(NCc1nnc(SCC(=O)N2CCOCC2)o1)c1ccccc1 | – | – | – | · | · | ·
O=C(Nc1cccnc1)c1ccc(COCC(F)(F)F)cc1 | – | – | – | 11 | – | –
O=C(Nc1ccc2ccccc2c1)C(c1ccccc1F)n1c(=O)c(-c2cc3ccccc3[nH]2)nc2ccccc21 (stereo unspecified) | · | · | – | · | · | ·
Cc1ccc2c(cnn2C(=O)CCC(=O)N2CCCCC2)c1 | 71 | – | – | – | – | –
COc1ccc(C(=O)NNC(=S)NC(=O)c2ccc(Br)o2)cc1OC | – | – | – | – | – | –
Fc1ccc(Nc2nc3ccccc3s2)cc1 | – | – | – | 19.5 | – | –
Cc1noc(C)c1CSCC(=O)Nc1ccc(S(=O)(=O)C(F)F)cc1 | – | – | – | – | – | –
CCc1ccc(/C=C\C(=O)N2CCCC2)cc1 | – | – | – | – | – | –
CC(C)(C)n1cnc2cc(NCc3ccc(Br)cc3)ccc21 | – | – | – | – | – | -9
